# System: VDR:RXRa (NR concentration 270 nM, RXRa partner concentration 90 nM)
# Experiment: PBM binding z-score (relative to random genomic background probes); higher = stronger binding; sequences stand for … in GC…GCGATTGACAGCGTAGAATGAAGG
# Method: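 Protein-binding microarray (Agilent 4x180K custom design, double-stranded 60-nt probes: 5' GC cap, 34-nt variable region, 24-nt constant primer region; full probe sequence given). Purified or IVT nuclear receptor:RXRα heterodimers (3:1 NR:RXRα, mostly 270:90 nM) or homodimers were incubated for 1 h in PBS with 2% milk and no ligand, then detected with Alexa488 antibodies. Fluorescence from o1-orientation probes (~5 replicates averaged) was converted to z-scores against 500 random hg19 background probes. Variable regions are seed direct-repeat (DR0–DR5) sites, all their single-nucleotide variants and half-site ablations.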
row,Sequence,PBM binding z-score
1,ATATGTAGGTTAGGGTCAGTCAGAAAGTAGGGAA,2.49
2,GCTAGTTGGTCAGTAAAATGTCACACACCGGTCG,-0.0389
3,CGTCAAAGGTCAAGGTAACGTAACAGAAAGCAGC,5.13
4,CGTCAAAGTTCAAGGTCACGTAACAGAAAGCAGC,5.84
5,CGAACGAGGTCACCAGGACAGTGAAGAGGTTGGA,5.65
6,TCTAGTTGGTCAAAGGTCACGCACTCGAAATGCG,6.05
7,CCAACTGGGCCAAAAAGGTCATTGATGCCGATAA,4.89
8,ATCGAAAGGTCAAAGGTGAGTATACCCACCCGAA,6.2
9,CGAACTACGTCATCCAGGACAGTGAATACATTGA,0.17
10,ATCGAAAGGTCAAGGTGAGTATAGAGAAAGGGAA,5.32
11,CGAACGAGGTCATTGACAGGACAGTGAATAGTAA,5.64
12,ATATGTAGGTTAGCTGAGGTCATTCAGACTAGGC,6.12
13,CCTGCGAGGTCATGGTCAGCTAATCTACAGTATG,5.17
14,AGAATGAGGTTAAGTTCAGGGAAACAGAATACAT,3.33
15,ATATGTAGGATAGCTGGGGTCATTCAGACTAGGC,4.86
16,CCTTACGGGTTACTCCAGGTTATAGCATCGGAGT,1.39
17,CAAACTAGGTCACTAAAGGTCAAAGTCGAATGAC,6.48
18,CCTTACGGGTCACTCCAGGTCATAGCATCGGAGT,5.95
19,TCTAGTTGGTCACGGAGGACACACACGACGGGTA,2.67
20,TATCAAAGTTCAAAGGTAACGTAAGTATCCACAC,5.28

row,Sequence,PBM binding z-score
1,TCGCCTAGGTCATGGGCCAGTATACCACGCGAAC,2.09
2,CTATGTAGGTTAAGGGAGTCATTCAGTTTGAAAG,1.94
3,TCTGCTAGGTCATCGATGGTCAGCTAATCTGCTA,2.16
4,CGAACTAGGTCAAGGACAGTAAATCTCCGCACGC,1.33
5,CCTTACGGGTCAAGGTTATAGCCCGGGTGGTACG,3.31
6,AGAATGAGGTTACCAAAGTTCAGGGAAACGCTTG,5.53
7,CGTCAAAGTTCAACTAAGGTTACGTAAAGCACGC,6.11
8,TATACAAGGTCAAAGGCCAGAGTACGAATGTCGA,4.83
9,ACTCGGTGGACAAAGGTCAGAGCTACGCCAGTGA,2.91
10,AGTCAAAGTTCAGGACGAGGTAACGTTAAGCACG,2.97
11,AATAAAGGGTCATCGTAGGCCAGAGTACGCACAG,5.33
12,CCTACTGGGCCTAAGGTCATTGATTCCAATGCTC,3.34
13,CCAGACAGGTGAGAAGGTAACTCAGCCTCGATTA,0.116
14,TAGCCTAGGTCATGCGGGACAGTATAGTGTCGGC,3.48
15,TTACCAAGGTCAAGGTCGTTGATCCCTCTGTAGA,5.5
16,CGAACGAGGTCAAAGGACAGTGAAAGGCGACGTA,5.02
17,CGAACTAGGTCATTGACAGGACAGTGGATAGTAA,2.15
18,CGTCCAAAGTCAAAGGTCAGTGAAGAGATGACGG,3.16
19,CAGCATAGGTCAGGGCCAGTATAGGAGGAACGTT,1.4
20,ACTCGGATGACAAAGGTCAGAGCTACGCCAGTGA,3.14

# — the supplement of paper PMC6555819
